Test [1] is described as follows: qHTS assay for small molecule agonists of the p53 signaling pathway (AID 651631; calls by dose curve; also: nearly all actives have a fitted effect of over 15% in size; also: potency is read from the fitted curve at half-maximal effect). The method, boiled down: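 Readout was fluorescence from the LiveBLAzer FRET substrate, applied for 2 h at room temperature after 16 h compound exposure at 37 °C. Cells were the p53RE-bla HCT-116 line, with beta-lactamase driven by p53 response elements.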
On the technique in general: qHTS replaces the single test concentration by a dilution series.

Test [2] in a line: qHTS assay for small molecules that induce genotoxicity in human embryonic kidney cells expressing luciferase-tagged ATAD5 (AID 651632). Also: nearly all actives have a fitted effect of over 15% in size. Also: potency is read from the fitted curve at half-maximal effect. The method, boiled down:
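DMSO vehicle served as the control. HEK293T reporter cells, 16 hr at 37C, then 30 min Amplite at room temperature; ATAD5 induction is measured as luciferase activity.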

Test [3] is described as follows: qHTS assay for small molecule agonists of the p53 signaling pathway - cell viability (AID 651633; calls by dose curve; also: nearly all actives have a fitted effect of over 30% in size; also: potency is read from the fitted curve at half-maximal effect). The method in brief:
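Viability counter-read: CellTiter-Glo luminescence (30 min, room temperature) in the same p53RE-bla plates. These plates had been exposed to compounds for 16 h at 37 C.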

Test [4] is described as follows: qHTS assay for small molecules that induce genotoxicity in human embryonic kidney cells expressing luciferase-tagged ATAD5 - cell viability (AID 651634; calls by dose curve; also: nearly all actives have a fitted effect of over 25% in size; also: potency is read from the fitted curve at half-maximal effect). The method, boiled down: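 Here HEK293T cells with the ATAD5 luciferase reporter are incubated with test compounds for 15.5 hr, and cytotoxicity is then gauged by measuring protease activity in live cells using fluorescence.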

Test [5] is described as follows: qHTS assay for small molecule disruptors of the mitochondrial membrane potential - cell viability (AID 720634; calls by dose curve; also: nearly all actives have a fitted effect of over 20% in size; also: potency is read from the fitted curve at half-maximal effect). The method, boiled down: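 Viability of HepG2 cells is scored from ATP content by luminescence; cells are exposed to compound for 1 hr at 37 C and 5% CO2, then dosed with m-MPI dye before the CellTiter-Glo reagent.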
The nature of test [6]: qHTS assay for small molecule disruptors of the mitochondrial membrane potential (AID 720635). Also: potency is read from the fitted curve at half-maximal effect. The method, boiled down:
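Mitochondrial membrane potential tracked with Mito-MPS dye, red aggregates (ex 540/em 590 nm) against green monomers (ex 490/em 535 nm). Compound treatment 1 hr at 37C, dye 30 min in HepG2.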

Test [7] is described as follows: qHTS assay to test for compound auto fluorescence at 590 nm (red) in HepG2 cells (AID 720674). The method, boiled down: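 Red autofluorescence (Ex/Em 540/590 nm, Rose Bengal sodium equivalents) was measured in HepG2 cells, 2,000 per well in MEM plus 10% FBS, plated overnight at 37 C. Readings were taken 1 hr after adding 23 nL compound or DMSO, at 37 C and 5% CO2.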

Test [8] can be described thus: qHTS assay to test for compound auto fluorescence at 460 nm (blue) in HEK293 cells (AID 720678). The method in brief:
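HEK293, 2,000 cells/well, 10% dialyzed FBS; attach 4-5 hr 37C; pin compound or DMSO; o/n 37C/5% CO2; fluorescence 405/460 nm; triamterene-equivalent units.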

Test [9] in a line: qHTS assay to test for compound auto fluorescence at 590 nm (red) in HEK293 cells (AID 720679). The method, boiled down: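 Intensity at 540nm excitation and 590nm emission is reported as Rose Bengal sodium-equivalent autofluorescence. Measurements followed overnight exposure (37C, 5% CO2) of HEK293 cells, 2,000 per well, to 23 nL compound.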
Test [10] is described as follows: qHTS assay to test for compound auto fluorescence at 535 nm (green) in HepG2 cells (AID 720675).

Several values for one entry are separate records, joined by “and”; a condition that tells them apart may be missing. Equal entries are not always repeated. Inconclusive results are not listed. Some structures have more than one record in an assay (separate samples or runs), and their calls can disagree. Activity calls are given as the source filed them. Unless noted, calls follow the shape of the dose curve; as a rule, active = well fitted curve in the direction sought with a large enough effect in the repeat runs; inconclusive = weak or mixed curves; inactive = no such curve, though single readings can be large; an effect the other way counts as inactive or inconclusive.

28 molecules from PubChem BioAssay (Tox21) can be followed below.

In the case of `NCCOCCO`, the Potency result in test [1], in test [2], in [3], in [4], in test [5] and in [6] was “inactive” each time. For the same molecule, the Potency result in [7] and in [9] was “inactive” each time. Further, the outcome in test [8] was inactive.
Regarding `CCCCCC1C(=O)CCC1CC(=O)OC` (configuration not stated), the Potency result in test [1], in [2], in test [3], in test [4], in test [5] and in test [6] was “inactive” each time. Moreover, the Potency entry in test [7] and in [9] was “inactive” in each case. For the same molecule, the molecule was called inactive in test [8].
For the molecule `Nc1ccc(N)c(Cl)c1`, the Potency entry in test [1], in test [2], in [3], in [4], in test [5] and in test [7] was “inactive” each time. The Potency result in test [9] was “inactive”. In test [6], the Potency was 3.85 µM (active) and 27.3 µM (active). Besides, the molecule was classed as inactive in test [8].
Consider `C=CN1CCCC1=O`, for which the Potency result in test [1], in test [2], in test [3], in test [4], in test [5] and in [7] was “inactive” throughout. Also, in [9], the Potency result is “inactive”. In addition, in [8], the result was inactive.
As for `CN(C)CCCN1c2ccccc2Sc2ccc(Cl)cc21`, the Potency in test [1] is 10.9 µM (active). The Potency entry in [2], in [3], in test [4], in [5], in test [7] and in [9] was “inactive” throughout. The molecule was called inactive in [8].
On to `CC(=O)Nc1ccc2c(c1)Cc1cc(NC(C)=O)ccc1-2`, for which the Potency entry in test [1], in test [2], in test [3], in test [4], in [5] and in test [6] was “inactive” each time. The Potency result in test [7] and in [9] was “inactive” each time. For the same molecule, the call in test [8] was inactive.
Turning to `C[C@]12CC[C@@H]3c4ccc(O)cc4CC[C@H]3[C@@H]1CC[C@H]2O`, the Potency in test [1] was 15.6 µM (active) and 27.3 µM (active); in test [6], 27.8 µM (active) and 27.3 µM (active). In addition, the Potency entry in test [2], in test [3] and in test [7] was “inactive” throughout. Besides, the result in test [8] was inactive.
As to `CCCCCCC(C)O` (configuration not stated), the Potency entry in test [2], in [3], in test [4], in [5], in test [6] and in test [7] was “inactive” throughout. For the same molecule, the Potency result in test [10] and in [9] was “inactive” each time. Further, the molecule was called inactive in test [8].
As to `C=CC(C)(O)CCC=C(C)C` (configuration not stated), the Potency result in test [2], in [3], in [4], in test [5], in [6] and in test [7] was “inactive” each time. Besides, the Potency entry in test [10] and in test [9] was “inactive” throughout. For the same molecule, the result in test [8] was inactive.
Consider `CCCN1C=CN(C)C1`, for which the Potency entry in test [2], in test [3], in [4], in test [5], in [6] and in test [7] was “inactive” throughout. The Potency result in test [10] was “inactive”. The outcome in test [8] was inactive.
As to `CC(=O)O[C@]1(C(C)=O)CC[C@H]2[C@@H]3C=C(Cl)C4=CC(=O)CC[C@]4(C)[C@H]3CC[C@@]21C`, the Potency entry in test [2], in [4], in test [5], in test [7] and in test [10] was “inactive” throughout. The result in test [8] was inactive.
As to `CCC(=O)O[C@H]1[C@H](O[C@@H]2[C@@H](C)[C@H](O[C@H]3C[C@@](C)(OC)[C@@H](O)[C@H](C)O3)[C@@H](C)C(=O)O[C@H](CC)[C@@](C)(O)[C@H](O)[C@@H](C)C(=O)[C@H](C)C[C@@]2(C)O)O[C@H](C)C[C@@H]1N(C)C`, the Potency entry in test [2], in test [4], in [5], in test [7] and in test [9] was “inactive” throughout. Also, in test [3], the Potency was 13.3 µM (active). Moreover, in test [8], the molecule was classed as inactive.
For the molecule `Cc1ccc(C(C)(C)C)c(O)c1`, the Potency entry in test [2], in test [3], in [4], in test [5], in [7] and in test [10] was “inactive” in each case. In addition, in test [6], the Potency was 26.4 µM (active) and 17.2 µM (active). Further, the call in test [8] was inactive.
Turning to `CC(=O)Oc1c(C)c(C)c2c(c1C)CC[C@@](C)(CCC[C@H](C)CCC[C@H](C)CCCC(C)C)O2`, the Potency entry in [1], in test [3], in test [5], in [6] and in test [7] was “inactive” each time. The molecule was called inactive in test [8].
Take `CC1(C)O[C@@H]2C[C@H]3[C@@H]4C[C@H](F)C5=CC(=O)C=C[C@]5(C)[C@@]4(F)[C@@H](O)C[C@]3(C)[C@]2(C(=O)CO)O1`: the Potency entry in [2], in [4], in test [5], in test [6], in test [7] and in test [10] was “inactive” in each case. Besides, the Potency result in test [9] was “inactive”. For the same molecule, the result in test [8] was inactive.
For `CCC/C=C/C=O`, the Potency result in test [2], in test [3], in test [4], in test [5], in test [7] and in test [10] was “inactive” each time. The result in [8] was inactive.
For the molecule `COc1ccc(-c2coc3cc(O)cc(O)c3c2=O)cc1`, the Potency is 1.38 µM (active) and 3.86 µM (active) in test [2]; 4.9 µM (active) and 13.7 µM (active) in test [5]; 3.09 µM (active) and 6.86 µM (active) in test [6]. Besides, the Potency result in test [3], in [4], in test [7] and in test [10] was “inactive” each time. Further, the result in test [8] was inactive.
For the molecule `Cc1cccc(Nc2ccccc2C(=O)O)c1C`, the Potency result in test [2], in test [3], in test [4], in [5], in test [7] and in test [10] was “inactive” each time. Moreover, the Potency entry in test [9] is “inactive”. Further, in [8], the outcome was inactive.
Consider `COc1ccc2nc(N)sc2c1`, for which the Potency entry in [2], in [4], in test [5], in [6], in [7] and in test [10] was “inactive” in each case. Besides, in [9], the Potency result is “inactive”. Moreover, the call in test [8] was inactive.
Regarding `CC/C=C\C/C=C\C/C=C\CCCCCCCC(=O)O`, the Potency entry in test [3], in [4], in [5], in test [7], in [10] and in [9] was “inactive” throughout. The result in test [8] was inactive.
As for `CN(C)/N=N/c1nc[nH]c1C(N)=O`, the Potency entry in [2], in test [3], in test [4], in test [5], in [6] and in [7] was “inactive” each time. The Potency result in test [10] and in test [9] was “inactive” in each case. In addition, the result in test [8] was inactive.
Take `CN(Cc1cnc2nc(N)nc(N)c2n1)c1ccc(C(=O)N[C@@H](CCC(=O)O)C(=O)O)cc1`: the Potency entry in test [2], in test [4], in [5], in test [7] and in test [10] was “inactive” throughout. For the same molecule, the Potency in test [3] is 168 nM (active) and 48.6 nM (active).
Take `CC[C@]12CCCN3CCc4c(n(c5ccccc45)[C@@](O)(C(=O)OC)C1)[C@@H]32`: the Potency entry in [2], in test [3], in [4], in test [5], in [7] and in test [10] was “inactive” in each case. In [8], the result was inactive.
For `CCOC(=O)C(C)Oc1ccc(Oc2cnc3cc(Cl)ccc3n2)cc1` (configuration not stated), the Potency entry in test [2], in test [4], in test [5], in test [7], in [10] and in test [9] was “inactive” each time. Moreover, in [8], the result was inactive.
Turning to `O=Cc1ccccc1C=O`, the Potency in [2] is 11.9 µM (active); in test [3] it was 11.9 µM (active) and 12.2 µM (active); in test [4] it was 21.1 µM (active); in test [5] it was “inactive and 61.1 µM (active)”; in test [6], 21.1 µM (active) and 30.6 µM (active). Further, the Potency entry in [7] and in test [9] was “inactive” throughout. In addition, the molecule was called inactive in test [8].
For `CC1(C)NC(=O)N(c2ccc([N+](=O)[O-])c(C(F)(F)F)c2)C1=O`, the Potency result in [2], in test [3], in test [4], in test [5], in test [7] and in test [9] was “inactive” in each case. In test [8], the outcome was inactive.
On to `C[N+](C)(C)CCO`, for which the Potency result in test [2], in test [3], in test [4], in test [5], in [6] and in [7] was “inactive” each time. Further, the Potency entry in [10] was “inactive”. Moreover, the molecule was called inactive in test [8].
Consider `FC(F)(F)C(Cl)Br` (configuration not stated), for which the Potency result in [2], in [3], in test [4], in [5], in [6] and in test [7] was “inactive” in each case. In addition, the Potency result in test [10] is “inactive”. Moreover, the outcome in test [8] was inactive.
